According to the supplement of paper PMC12282887:
± gives the standard deviation of the averaged measurements.

Tests used:
Assay in all cases: promoter activity interaction Z-score (Lux/OD deviation from empty-vector control); higher = stronger promoter induction by the compound
[1] = tested on: E. coli BW25113 acrABp lux reporter
In short: (§1)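 E. coli BW25113 (wild type or marA, soxS or rob deletion) carrying low-copy luxCDABE promoter reporters grew in 40 µl LB Lennox in 384-well plates at 37°C. Each compound was tested at four 1:2 dilutions in biological duplicates. OD600 and luminescence were read every 30 min for 12 h. Areas were taken over 0–8 h (wild type) or 1–9 h (mutants), and wells below 10% of median growth area were removed. The score is the Z-transformed residual of growth-normalised luminescence fitted against the empty-vector control.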

[2] = tested on: E. coli BW25113 marRABp lux reporter
In short: as §1

[3] = tested on: E. coli BW25113 micFp lux reporter
In short: as §1

[4] = tested on: E. coli BW25113 ompFp lux reporter
In short: as §1

[5] = tested on: E. coli BW25113 robp lux reporter
In short: as §1

[6] = tested on: E. coli BW25113 soxSp lux reporter
In short: as §1

[7] = tested on: E. coli BW25113 tolCp lux reporter
In short: as §1

[8] = 1.8 µg/ml, genetic background: wild type
[9] = 1.8 µg/ml, genetic background: ΔmarA
[10] = 1.8 µg/ml, genetic background: Δrob
[11] = 1.8 µg/ml, genetic background: ΔsoxS
[12] = 3.7 µg/ml, genetic background: wild type
[13] = 3.7 µg/ml, genetic background: ΔmarA
[14] = 3.7 µg/ml, genetic background: Δrob
[15] = 3.7 µg/ml, genetic background: ΔsoxS
[16] = 7.3 µg/ml, genetic background: wild type
[17] = 7.3 µg/ml, genetic background: ΔmarA
[18] = 7.3 µg/ml, genetic background: Δrob
[19] = 7.3 µg/ml, genetic background: ΔsoxS
[20] = 14.7 µg/ml, genetic background: wild type
[21] = 14.7 µg/ml, genetic background: ΔmarA
[22] = 14.7 µg/ml, genetic background: ΔsoxS

CC[C@H]1OC(=O)[C@H](C)[C@@H](O[C@H]2C[C@@](C)(OC)[C@@H](O)[C@H](C)O2)[C@H](C)[C@@H](O[C@@H]2O[C@H](C)C[C@H](N(C)C)[C@H]2O)[C@](C)(O)C[C@@H](C)C(=O)[C@H](C)[C@@H](O)[C@]1(C)O [Erythromycin]
promoter activity interaction Z-score [1, 8]: 0.453 ± 0.14
promoter activity interaction Z-score [1, 9]: 0.681 ± 0.23
promoter activity interaction Z-score [1, 10]: 0.159 ± 0.56
promoter activity interaction Z-score [1, 11]: 0.201 ± 0.23
promoter activity interaction Z-score [1, 12]: 0.762 ± 0.17
promoter activity interaction Z-score [1, 13]: -1.09 ± 0.061
promoter activity interaction Z-score [1, 14]: 0.417 ± 0.063
promoter activity interaction Z-score [1, 15]: 1.35 ± 1.5
promoter activity interaction Z-score [1, 16]: 1.66 ± 0.12
promoter activity interaction Z-score [1, 17]: -0.406 ± 0.24
promoter activity interaction Z-score [1, 18]: 1.7 ± 0.48
promoter activity interaction Z-score [1, 19]: 2.23 ± 1.1
promoter activity interaction Z-score [1, 20]: 7.47 ± 0.26
promoter activity interaction Z-score [2, 8]: 0.316 ± 0.064
promoter activity interaction Z-score [2, 9]: 0.0943 ± 0.048
promoter activity interaction Z-score [2, 10]: 0.109 ± 0.022
promoter activity interaction Z-score [2, 11]: 0.268 ± 0.14
promoter activity interaction Z-score [2, 12]: 0.459 ± 0.1
promoter activity interaction Z-score [2, 13]: 0.54 ± 0.35
promoter activity interaction Z-score [2, 14]: 0.617 ± 0.38
promoter activity interaction Z-score [2, 15]: 0.806 ± 0.22
promoter activity interaction Z-score [2, 16]: 1.87 ± 0.21
promoter activity interaction Z-score [2, 17]: 1.31 ± 0.22
promoter activity interaction Z-score [2, 18]: 1.34 ± 0.3
promoter activity interaction Z-score [2, 19]: 1.3 ± 0.3
promoter activity interaction Z-score [2, 20]: 2.2 ± 0.17
promoter activity interaction Z-score [2, 21]: 2.59
promoter activity interaction Z-score [3, 8]: 0.913 ± 0.45
promoter activity interaction Z-score [3, 9]: -0.122 ± 0.027
promoter activity interaction Z-score [3, 10]: -0.273 ± 0.066
promoter activity interaction Z-score [3, 11]: 0.0903 ± 0.17
promoter activity interaction Z-score [3, 12]: 0.742 ± 0.35
promoter activity interaction Z-score [3, 13]: -0.1986 ± 0.0018
promoter activity interaction Z-score [3, 14]: -0.176 ± 0.13
promoter activity interaction Z-score [3, 15]: 0.695 ± 0.24
promoter activity interaction Z-score [3, 16]: 0.748 ± 0.99
promoter activity interaction Z-score [3, 17]: -0.167 ± 0.085
promoter activity interaction Z-score [3, 18]: -0.148 ± 0.073
promoter activity interaction Z-score [3, 19]: -0.224 ± 0.12
promoter activity interaction Z-score [3, 20]: -1.13 ± 0.77
promoter activity interaction Z-score [3, 21]: -0.537 ± 0.026
promoter activity interaction Z-score [3, 22]: -0.792 ± 0.2
promoter activity interaction Z-score [4, 8]: 0.573 ± 0.45
promoter activity interaction Z-score [4, 9]: 0.458 ± 0.21
promoter activity interaction Z-score [4, 10]: 0.2177 ± 0.0014
promoter activity interaction Z-score [4, 11]: 0.925 ± 0.37
promoter activity interaction Z-score [4, 12]: 0.894 ± 0.58
promoter activity interaction Z-score [4, 13]: 0.288 ± 0.31
promoter activity interaction Z-score [4, 14]: 1.58 ± 1.1
promoter activity interaction Z-score [4, 15]: 2.48 ± 1.1
promoter activity interaction Z-score [4, 16]: 1.78 ± 0.84
promoter activity interaction Z-score [4, 17]: 1.17 ± 0.52
promoter activity interaction Z-score [4, 18]: 1.96 ± 2
promoter activity interaction Z-score [4, 19]: 1.97 ± 0.072
promoter activity interaction Z-score [4, 20]: -0.66 ± 0.73
promoter activity interaction Z-score [4, 22]: -1.6
promoter activity interaction Z-score [5, 8]: -0.139 ± 0.59
promoter activity interaction Z-score [5, 9]: -0.666 ± 0.22
promoter activity interaction Z-score [5, 10]: -0.816 ± 0.1
promoter activity interaction Z-score [5, 11]: -0.469 ± 0.72
promoter activity interaction Z-score [5, 12]: -0.638 ± 0.12
promoter activity interaction Z-score [5, 13]: -2.16 ± 0.55
promoter activity interaction Z-score [5, 14]: -1.32 ± 0.2
promoter activity interaction Z-score [5, 15]: -0.16 ± 0.77
promoter activity interaction Z-score [5, 16]: -2.01 ± 0.31
promoter activity interaction Z-score [5, 17]: -2.33 ± 0.13
promoter activity interaction Z-score [5, 18]: -2.18 ± 0.23
promoter activity interaction Z-score [5, 19]: -2.29 ± 0.77
promoter activity interaction Z-score [5, 20]: -2.43 ± 0.2
promoter activity interaction Z-score [5, 21]: -3.56 ± 0.35
promoter activity interaction Z-score [6, 8]: 0.111 ± 0.015
promoter activity interaction Z-score [6, 9]: 0.214 ± 0.046
promoter activity interaction Z-score [6, 10]: -0.111 ± 0.089
promoter activity interaction Z-score [6, 11]: 0.0397 ± 0.3
promoter activity interaction Z-score [6, 12]: -0.0179 ± 0.043
promoter activity interaction Z-score [6, 13]: -0.0482 ± 0.098
promoter activity interaction Z-score [6, 14]: 0.228 ± 0.28
promoter activity interaction Z-score [6, 15]: 0.647 ± 0.18
promoter activity interaction Z-score [6, 16]: 0.0493 ± 0.044
promoter activity interaction Z-score [6, 17]: 0.351 ± 0.19
promoter activity interaction Z-score [6, 18]: 0.215 ± 0.16
promoter activity interaction Z-score [6, 19]: 1.65 ± 0.52
promoter activity interaction Z-score [6, 20]: 0.956 ± 0.22
promoter activity interaction Z-score [6, 21]: 0.78 ± 0.098
promoter activity interaction Z-score [6, 22]: 3.05 ± 2.9
promoter activity interaction Z-score [7, 8]: 0.39 ± 0.18
promoter activity interaction Z-score [7, 9]: -0.768 ± 0.45
promoter activity interaction Z-score [7, 10]: -0.66 ± 0.14
promoter activity interaction Z-score [7, 11]: -0.318 ± 0.13
promoter activity interaction Z-score [7, 12]: 0.0127 ± 0.24
promoter activity interaction Z-score [7, 13]: -1.38 ± 0.97
promoter activity interaction Z-score [7, 14]: -0.333 ± 1.4
promoter activity interaction Z-score [7, 15]: -0.0456 ± 0.47
promoter activity interaction Z-score [7, 16]: 0.177 ± 1.4
promoter activity interaction Z-score [7, 17]: -0.63 ± 0.74
promoter activity interaction Z-score [7, 18]: 0.449 ± 2.3
promoter activity interaction Z-score [7, 19]: 0.434 ± 0.85
promoter activity interaction Z-score [7, 20]: 1.66 ± 1.9
promoter activity interaction Z-score [7, 21]: -1.14 ± 3.2
promoter activity interaction Z-score [7, 22]: 0.542 ± 0.66
